# Measurements: PubChem BioAssay
# Calls of active or inactive are those of the source.
# Legend:
# [1] = E. coli DRC41 culture turbidity changes, primary screen, E. coli filamentation inducer project, strain DRC41, OD650, 48 h (AID 1152);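 note: E. coli MC1000 strain DRC41 lacking acrAB efflux pump and sulA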; conditions: E. coli DRC41 (acrAB sulA), higher = more signal, called active from +8 up or from −8 down
# [2] = small-molecule binders of probe aLefty1, primary screen, biochemical, small-molecule microarray, 635/667 nm fluorescence (AID 1153); conditions: higher = more signal;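 note: score merges spot fluorescence with signal-to-noise ratio from the scanned slide images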
# [3] = PSAC antagonists in infected red cells, primary screen, cell-based, P. falciparum Indochina, OD700, 1 h (AID 1154); conditions: P. falciparum Indochina infected RBC osmotic lysis, higher = more signal, called active from +8 up or from −8 down
# [4] = PSAC antagonists in infected red cells, primary screen, cell-based, P. falciparum Indochina, OD700, 2 h (AID 1155);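 note: lysis reports solute entry through the parasite surface anion channel PSAC; channel blockers reduce lysis of infected cells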; conditions: P. falciparum Indochina infected erythrocytes, osmotic lysis OD700; higher = more signal, called active from +8 up or from −8 down
# [5] = osmotic lysis modulators in infected erythrocytes, primary screen, PSAC antagonist project, cell-based, P. falciparum Indochina, OD700, 3 h (AID 1156); conditions: higher = more signal, called active from +8 up or from −8 down
# [6] = PSAC antagonists in infected red cells, primary screen, cell-based, P. falciparum Indochina, OD700, 18 h (AID 1157); conditions: P. falciparum Indochina infected erythrocytes, osmotic lysis OD700, 18 h; higher = more signal, called active from +8 up or from −8 down
# [7] = modulators of S6 phosphorylation in cells, primary screen, cell-based, A549, cytoblot, luminescence, serum-stimulated (AID 1158); conditions: A549 phospho-S6 cytoblot, 5 h, higher = more signal;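 note: serum-stimulated A549 lung adenocarcinoma cells; signal is phosphorylated S6 detected by cytoblot immunostaining with HRP secondary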
# [8] = molecular target: NADPH oxidase 2 (Homo sapiens) (UniProt P04839); test: NOX2-dependent H2O2 signal modulators, primary screen, NOX inhibitor project, cell-based, HEK293-NOX2, PMA-stimulated, Amplex Red fluorescence (AID 1159); conditions: 45 min, higher = more signal, called active from +8 up or from −8 down; note: test concentration not given here
# NADPH oxidase 2 (Homo sapiens), sequence (P04839 whole entry, looked up): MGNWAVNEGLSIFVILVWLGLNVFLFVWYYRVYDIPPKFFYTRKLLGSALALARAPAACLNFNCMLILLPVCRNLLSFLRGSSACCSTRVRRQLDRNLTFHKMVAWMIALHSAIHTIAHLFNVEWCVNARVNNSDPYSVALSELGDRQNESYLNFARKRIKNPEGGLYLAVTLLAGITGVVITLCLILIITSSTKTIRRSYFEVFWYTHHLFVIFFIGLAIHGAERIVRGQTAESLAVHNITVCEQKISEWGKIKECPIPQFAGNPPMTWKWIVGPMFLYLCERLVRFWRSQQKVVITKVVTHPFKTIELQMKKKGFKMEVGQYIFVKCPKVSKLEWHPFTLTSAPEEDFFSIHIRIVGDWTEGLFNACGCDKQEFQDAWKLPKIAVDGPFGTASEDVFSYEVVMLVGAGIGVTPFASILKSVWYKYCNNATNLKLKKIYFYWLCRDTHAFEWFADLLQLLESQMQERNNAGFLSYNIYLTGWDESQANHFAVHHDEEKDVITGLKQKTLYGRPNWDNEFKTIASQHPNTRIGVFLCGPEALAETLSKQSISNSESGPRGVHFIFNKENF
# [9] = molecular target: NADPH oxidase 4 (Homo sapiens) (UniProt Q9NPH5); test: NOX4-dependent H2O2 signal modulators, primary screen, NOX inhibitor project, cell-based, HEK293-NOX4, tetracycline-induced, Amplex Red fluorescence (AID 1160); conditions: 45 min, higher = more signal, called active from +8 up or from −8 down
# NADPH oxidase 4 (Homo sapiens), sequence (Q9NPH5 whole entry, looked up): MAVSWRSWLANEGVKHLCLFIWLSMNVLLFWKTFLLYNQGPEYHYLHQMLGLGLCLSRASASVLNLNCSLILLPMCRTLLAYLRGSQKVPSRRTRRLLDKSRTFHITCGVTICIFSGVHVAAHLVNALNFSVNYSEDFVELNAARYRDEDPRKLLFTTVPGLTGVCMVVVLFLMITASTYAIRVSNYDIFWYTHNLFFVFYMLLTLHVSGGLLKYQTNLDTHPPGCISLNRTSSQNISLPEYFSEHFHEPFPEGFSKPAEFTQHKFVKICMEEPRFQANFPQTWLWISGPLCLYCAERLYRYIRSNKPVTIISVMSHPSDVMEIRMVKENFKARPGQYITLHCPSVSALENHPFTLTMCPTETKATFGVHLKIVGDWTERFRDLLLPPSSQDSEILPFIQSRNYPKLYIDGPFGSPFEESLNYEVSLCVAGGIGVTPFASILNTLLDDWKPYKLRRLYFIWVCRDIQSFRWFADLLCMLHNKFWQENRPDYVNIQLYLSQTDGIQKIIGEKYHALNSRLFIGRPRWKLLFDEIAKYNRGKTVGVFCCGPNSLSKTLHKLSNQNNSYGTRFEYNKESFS
# [10] = molecular target: NADPH oxidase 5 (Homo sapiens) (UniProt Q96PH1); test: NOX5-dependent H2O2 signal modulators, primary screen, NOX inhibitor project, cell-based, HEK293-NOX5, Amplex Red fluorescence (AID 1161); conditions: HEK293-NOX5, ionomycin, 45 min, higher = more signal
# NADPH oxidase 5 (Homo sapiens), sequence (Q96PH1 whole entry, looked up): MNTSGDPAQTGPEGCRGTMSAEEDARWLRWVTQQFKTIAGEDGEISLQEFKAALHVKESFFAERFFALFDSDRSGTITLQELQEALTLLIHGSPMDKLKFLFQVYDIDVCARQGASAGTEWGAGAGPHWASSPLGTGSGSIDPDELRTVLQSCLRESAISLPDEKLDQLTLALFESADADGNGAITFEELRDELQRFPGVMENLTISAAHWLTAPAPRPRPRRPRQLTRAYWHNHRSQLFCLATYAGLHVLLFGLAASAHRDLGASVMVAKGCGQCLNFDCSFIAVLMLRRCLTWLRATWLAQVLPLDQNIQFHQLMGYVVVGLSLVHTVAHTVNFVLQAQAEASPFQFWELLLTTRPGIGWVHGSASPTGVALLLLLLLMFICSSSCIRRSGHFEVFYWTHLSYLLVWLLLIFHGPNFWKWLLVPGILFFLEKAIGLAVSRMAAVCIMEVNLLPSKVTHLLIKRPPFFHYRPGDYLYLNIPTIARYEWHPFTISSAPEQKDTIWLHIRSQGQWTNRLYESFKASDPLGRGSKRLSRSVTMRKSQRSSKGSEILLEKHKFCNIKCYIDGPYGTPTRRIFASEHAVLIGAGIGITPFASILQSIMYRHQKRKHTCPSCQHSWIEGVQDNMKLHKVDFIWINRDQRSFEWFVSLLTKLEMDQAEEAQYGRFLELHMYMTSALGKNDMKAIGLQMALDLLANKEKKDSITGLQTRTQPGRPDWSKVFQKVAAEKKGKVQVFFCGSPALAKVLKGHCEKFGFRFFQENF
# [11] = A549 cell viability effects, profiling panel, calcein-AM fluorescence, 48 h, basal (AID 1162); conditions: higher = more signal; note: test concentration not given here
# [12] = adipocyte viability effects, profiling panel, cell-based, 3T3-L1 adipocytes, calcein-AM fluorescence, 48 h, basal (AID 1163); conditions: 3T3-L1 adipocytes viability, higher = more signal; note: test concentration not given here
# [13] = HepG2 cell viability effects, profiling panel, calcein-AM fluorescence, 48 h, basal (AID 1164); conditions: higher = more signal; note: test concentration not given here
# [14] = MM1S cell viability effects, profiling panel, calcein-AM fluorescence, 48 h, basal (AID 1165); conditions: higher = more signal;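 note: viability of MM1S multiple myeloma cells under basal unstimulated conditions; test concentration not given here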
# [15] = basal RPMI8226 viability, no added stimulus, profiling panel, cell-based, calcein-AM fluorescence, 48 h, PK04 Diversity Set (AID 1166); conditions: RPMI8226 myeloma viability, higher = more signal;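 note: cells grown under basal conditions without added stimulus; test concentration not given here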
# [16] = basal HepG2 mitochondrial membrane potential changes, profiling panel, cell-based, JC-1 fluorescence, 24 h, 100 nL compound (AID 1167); conditions: higher = more signal; note: test concentration not given here
# [17] = basal 3T3-L1 adipocyte mitochondrial potential changes, profiling panel, cell-based, JC-1 fluorescence, 3T3-L1 adipocytes, 24 h, 100 nL compound (AID 1168); conditions: JC-1 mitochondrial fluorescence, higher = more signal, called active from +8 up or from −8 down; note: test concentration not given here
# [18] = basal RPMI8226 mitochondrial membrane potential changes, profiling panel, cell-based, JC-1 fluorescence, 24 h, 100 nL compound (AID 1169); conditions: RPMI8226 myeloma, JC-1 mitochondrial potential fluorescence, higher = more signal; note: test concentration not given here
# [19] = basal MM1S mitochondrial membrane potential changes, profiling panel, cell-based, JC-1 fluorescence, 24 h, 100 nL compound (AID 1170); conditions: higher = more signal; note: test concentration not given here
# [20] = A549 lung cancer cell viability effects, profiling panel, resazurin fluorescence, 24 h, PK04 Diversity Set (AID 1171); conditions: higher = more signal, called active from +8 up or from −8 down; note: test concentration not given here
Compound,z-score [1],composite z-score [2],z-score [3],z-score [4],z-score [5],z-score [6],z-score [7],z-score [8],z-score [9],z-score [10],z-score [11],z-score [12],z-score [13],z-score [14],z-score [15],z-score [16],z-score [17],z-score [18],z-score [19],z-score [20]
COCCOC(=O)N1C(=O)[C@@]2(c3cc(C#CC4=CCCCC4)ccc31)[C@H](c1ccc(OCCO)cc1)N1[C@H](c3ccccc3)[C@H](c3ccccc3)OC(=O)[C@H]1[C@@H]2C(=O)N1CCCCCCC1,3.39 (inactive),1.85,2.24 (inactive),0.742 (inactive),0.171 (inactive),-0.521 (inactive),2.26,1.44 (inactive),0.639 (inactive),1.3,0.508,1.35,1.5,0.177,-0.288,-0.288,-2.7 (inactive),-1.19,-1.21,-2.16 (inactive)
CN1C(=O)[C@]2(CCC(=O)OC(C)(C)C)N=C(c3ccc(OCCCO)cc3)O[C@@H]2c2ccccc21,0.504 (inactive),0.448,33.2 (active),29.3 (active),2.63 (inactive),2.68 (inactive),-0.0426,-2.09 (inactive),-0.534 (inactive),-1.44,-0.024,0.834,-0.54,-0.964,-3.26,1.29,1.41 (inactive),-0.931,0.129,-0.877 (inactive)
CN(C)CCCCNC(=O)[C@H]1C[C@H]2C(=O)NCC(=O)N2[C@H]1c1cccc(OCCO)c1,1.06 (inactive),-0.007,0.799 (inactive),0.33 (inactive),-0.0825 (inactive),0.129 (inactive),-0.0315,-0.241 (inactive),0.382 (inactive),1.05,1.11,-0.237,-0.13,0.585,0.0875,0.348,0.871 (inactive),-0.223,-0.348,1.26 (inactive)
COc1ccc(NN2C(C(O)c3cc(C(F)(F)F)cc(C(F)(F)F)c3)C=CC3C(=O)N(C4CCCCC4)C(=O)C32)cc1 (stereo not given),-0.523 (inactive),1.41,1.62 (inactive),0.507 (inactive),0.545 (inactive),0.632 (inactive),-0.35,-0.934 (inactive),-1.64 (inactive),-1.35,-0.557,-0.826,0.837,-0.167,-1.31,-1.68,0.0313 (inactive),0.139,-1.14,-0.35 (inactive)
